Measurements published in PubChem BioAssay AID1053144 (Broad Institute, 2014).
Out of some 3,400 compounds screened, about 160 (4.7%) were called active.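 How the source made its calls: active means fitted curve reaches 30% activation at a concentration no higher than the top valid tested dose, luminescence rising; inconclusive means no clear call, values can overlap the other calls; inactive means signal moving opposite to the expected increase, plus the rest.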 Only a sample is shown. Entries with a potency or affinity are not part of this list.

test: TCF/LEF reporter activation in neural progenitors – cell-based, iPS-derived NPC, luciferase, Wnt3a, cherry-pick, dose response (AID 1053144); settings: Wnt3a EC25, 24 h; series mostly up to 26 µM;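 further: Wnt3a stimulus is conditioned medium from Wnt3a-transfected mouse L cells at 5% in well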

| Compound | activation |
| --- | --- |
| CC(C)(C)C(=O)Nc1ccc(C(=O)Nc2cccnc2)cc1 | inactive |
| COc1cccc(/C=C/c2ccc3cccc(O)c3n2)c1OC | inactive |
| COc1cc(/C=C/c2ccc3cccc(O)c3n2)cc(Cl)c1OC | inactive |
| COc1cc(/C=C/C(=O)OCC(=O)NCCc2ccccc2)cc(OC)c1OC | inactive |
| Oc1ccc(Cl)cc1C=NN1CCCCCC1 | inactive |
| CCN1CCN(C(=O)c2ccc(-c3nc4ccccc4s3)s2)CC1 | inactive |
| COc1ccc(-c2nc3ccccc3s2)cc1NC(C)=O | inactive |
| CN(CCO)c1c2c(nc3cc(-c4cccc(F)c4)nn13)CCCC2 | inactive |
| O=C(c1ccccc1)c1nnc(-c2ccccc2F)o1 | inactive |
| O=[N+]([O-])c1cccc(C2=NC(c3ccccc3)CO2)c1 (stereo not given) | inactive |
| O=C(c1cc(-c2cccc(O)c2)on1)N1CCCCC1 | inactive |
| O=C(c1cc(-c2cccc(O)c2)on1)N1CCOCC1 | inactive |
| Cc1cc(=O)oc2cc(OCC(=O)Nc3nccs3)ccc12 | inactive |
| Cn1cccc1/C=C1\SC(=O)N(c2ccccc2)C1=O | inactive |
| CCn1cc(S(=O)(=O)CC(=O)Nc2ccc3c(c2)OCO3)c2ccccc21 | inactive |
| CC(=O)Oc1ccc(-c2csc(Nc3ccccn3)n2)cc1 | inactive |
| CC(=O)c1sc(NC(=O)c2ccc3c(c2)OCO3)nc1C | inactive |
| CC(C)NC(=O)N1CCCN(c2nc3ccc(Cl)cc3s2)CC1 | inactive |
| C=CCNC(=O)c1ccc2c3n(nc2c1)-c1ccc(C)cc1CO3 | inactive |
| CC(C)NC(=O)c1ccc2c3n(nc2c1)-c1ccc(Cl)cc1CO3 | inactive |
| C[C@@H](CO)NC(=O)c1ccc2c3n(nc2c1)-c1ccc(Cl)cc1CO3 | inactive |
| Cc1ccc2c(c1)COc1c3ccc(C(=O)NC(C)C)cc3nn1-2 | inactive |
| O=C(NCCO)c1ccc2c3n(nc2c1)-c1ccccc1CO3 | inactive |
| Cc1ccc2c(c1)COc1c3ccc(C(=O)NCCO)cc3nn1-2 | inactive |
| O=C(c1ccco1)N1CCN(c2ccc(N3CCCCC3)nn2)CC1 | inactive |
| c1cn2c(Nc3ccc4c(c3)OCCO4)c(-c3ccc(N4CCOCC4)cc3)nc2cn1 | inactive |
| Cc1nn(C(=O)c2cccs2)c(N)c1-c1ccccc1 | inactive |

| Compound | activation |
| --- | --- |
| O=C(/C=C/c1ccc([N+](=O)[O-])cc1)Nc1cccnc1 | inactive |
| COc1ccc(OC)c(NC(=O)CSc2nnc(C3CCCCC3)n2-c2ccccc2)c1 | inactive |
| O=C(COc1ccc2ccccc2c1)N1CCCC1 | inactive |
| O=C(OCC(=O)N1CCOCC1)c1ccc2ccccc2c1O | inactive |
| O=C(Nc1ccc(C(=O)c2ccccc2)cc1)c1ccccc1 | inactive |
| O=C(Nc1ccc(-c2cn3ccsc3n2)cc1)C1CC1 | inactive |
| O=c1c2cc(-c3ccccc3)sc2nc2n1CCC2 | inactive |
| CCOC(=O)c1sc2nc(-c3cccnc3)ccc2c1N | inactive |
| CC(C)c1[nH]nc2c1C(C1C=CCCC1)C(C#N)=C(N)O2 (stereo not given) | inactive |
| COc1ccc2cc(CCNC(=O)c3ccco3)c(=O)[nH]c2c1 | inactive |
| CCCNC(=O)c1oc2ccc3c(c2c1C)C(=O)CC(C)(C)O3 | inactive |
| CCCNC(=O)c1cc(-c2ccc3c(c2)OCO3)on1 | inactive |
| Cc1cccn2cc(-c3ccc(F)cc3)nc12 | inactive |
| COc1cc2ccc(-c3ccc4ccccc4n3)cc2cc1OC | inactive |
| c1ccc(-c2ccc3ccccc3n2)cc1 | inactive |
| Cc1occc1C(=O)NNC(=O)c1ccccc1F | inactive |
| CCCCNc1c(-c2ccc(-c3cccc(Cl)c3)cc2)nc2ccccn12 | inactive |
| COc1ccc(C)cc1NC(=O)CSc1nnnn1Cc1ccccc1 | inactive |
| COC(=O)c1cc2c(s1)-c1ccc(OC)cc1CC2 | inactive |
| COCCNC(=O)c1cc2sc3ccccc3c2s1 | inactive |
| CCC1CCC(NC(=O)Nc2cccc(OC)c2)CC1 (stereo not given) | inactive |
| Cc1cc2ncc(-c3ccccc3)nc2cc1C | inactive |
| Oc1ccc(-c2cnc3ccccc3n2)cc1 | inactive |
| CCC(=O)n1nc(-c2ccc(Cl)cc2)nc1SC | inactive |
| CCCCC12CN3CCN(CC(C3)/C1=N\NC(=O)c1ccccc1N)C2 | inactive |
| CN(C)c1cccc(-c2csc(N3CCC(C(N)=O)CC3)n2)c1 | inactive |
| Cc1ccc(C(=O)COC(=O)c2cccc(O)c2)s1 | inactive |

| Compound | activation |
| --- | --- |
| Cn1cccc1C(=O)OCC(=O)c1ccc(Br)s1 | inactive |
| CCOc1ccc(N2C(=O)CC(SCCN)C2=O)cc1 (stereo not given) | inactive |
| O=C(Nc1ccccc1)C1=C[C@@H](C2CC2)C[C@@H](OCc2ccc(CO)cc2)O1 | inactive |
| O=C1c2ccccc2C(=O)C1c1ccnc2ccccc12 | inactive |
| O=C1/C(=C/c2ccc(O)cc2)COc2ccccc21 | inactive |
| O=C(Nc1nccs1)c1c(O)c2c([nH]c1=O)CCCC2 | inactive |
| O=C(Nc1ccc2ccccc2c1)c1cccc(F)c1 | inactive |
| Cc1ccc2cc(NC(=O)c3ccccc3)ccc2n1 | inactive |
| COc1cccc(-c2nc(-c3ccccn3)no2)c1OC | inactive |
| CN(C(=O)c1cc2c(=O)n3ccccc3nc2n1C)C1CCCCC1 | inactive |
| Brc1ccc(-c2noc(-c3ccccc3)n2)o1 | inactive |
| Brc1ccc(-c2nc(-c3ccccc3)no2)o1 | inactive |
| O=C(c1ccc(-c2cccc(Cl)c2Cl)o1)N1CCOCC1 | inactive |
| O=C(c1ccc(-c2ccccc2Cl)o1)N1CCCCCCC1 | inactive |
| CC(C)(C)c1ccc(OCc2ccc(C(=O)NCc3cccnc3)o2)cc1 | inactive |
| O=c1ncn(-c2cccc(Cl)c2)c2ccccc12 | inactive |
| O=C(Nc1nccs1)c1ccc(N2CCOCC2)c([N+](=O)[O-])c1 | inactive |
| Cc1occc1C(=O)N/N=C/C(Br)=C\c1ccccc1 | inactive |
| O=C(N/N=C/c1cccc(OCc2ccccc2)c1)c1cccs1 | inactive |
| COc1ccc(CN2C(=O)C(C)S/C2=N/N=C/c2ccco2)cc1 (stereo not given) | inactive |
| CCCc1cc(C(=O)NC2CCCCC2)no1 | inactive |
| CC(=O)Nc1nc2cc3c(cc2s1)OCCO3 | inactive |
| O=C(Nc1nc2cc3c(cc2s1)OCCO3)c1cccs1 | inactive |
| Cc1c(C(=O)Nc2ccc(Br)cc2)cnn1C | inactive |
| Nc1nc(N)nc(-c2cccc(Br)c2)n1 | inactive |
| Cc1ccc(F)c(CNC(=O)C2(C)CCCN2C(=O)C(C)C)c1F (stereo not given) | inactive |
